Source: PubChem BioAssay
Rows were chosen to be rich in hits. Some 4.3% of all compounds tested hit in one or more screens of this group.
MITF act – increases MITF-driven TRPM1 promoter luciferase signal. SK-MEL-5 TRPM1-promoter luciferase, 24 h; % of positive control, neutral wells = 0. activation, % at 12.5 µM. actives 0.75% (n = 300,000);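 active means mean activation of at least 80% with every replicate also reaching 80%; inconclusive means mean reaches 80% but some replicate falls short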
HSF1 inh – HSF1 inhibition. AID 2098. activity change, negative = inhibition, % at 7.5 µM (by protocol). NIH3T3-HGL HSE-luciferase, MG132-induced, luminescence 8 h; stronger effect = lower value. actives 0.77% (n = 300,000);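 active means more than half of replicate wells show activity change below -50%, luminescence cut by over half; inconclusive means some wells, but at most half, below -50%; inactive means no replicate well below -50%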;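 further: luciferase reports HSF-1 transcriptional activity via heat shock element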
SMARCA2 act – SMARCA2 function activation, primary screen; activation, % at 9.1 µM; actives 1% (n = 370,000); MG213 cells, MMTV-luciferase reporter, dexamethasone, overnight; in the data active means activation above about 7.8%
esBAF inh – inhibitors of esBAF chromatin remodeling in mouse ES cells. Bmi1-luciferase knock-in reporter, 24 h; 100% = twice the neutral-well signal. reporter increase, % at 12.5 µM. actives 2% (n = 350,000); in the data active means activation above about 40%; inconclusive means no clear call, values can overlap the other calls;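 further: a rise in the Bmi1 reporter signal indicates esBAF inhibition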
Wnt act – activates Wnt/beta-catenin signaling in a reporter cell assay; activation, % at 9.35 µM; actives 1.2% (n = 300,000); activator, plate reader; in the data active means activation above about 30%, passing the limit was not always enough; inconclusive means no clear call, values can overlap the other calls
HSF-1 act – increases HSF-1 driven luciferase reporter signal | actives 1.7% (n = 300,000) | activation, % at 9 µM | AID 504408 | NIH3T3-HGL HSF-1 luciferase reporter, MG132, 8 h; 100% = twice DMSO control signal;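 active means mean replicate activation of at least 50% with a set share of replicates each reaching 50%; inconclusive means only one of those two conditions met; inactive means mean below 50% and too few replicates reaching it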
esBAF Ring1 qPCR – esBAF inhibition confirmed by Ring1 de-repression | shares compounds with esBAF inh | mouse ESC E14, Ring1 mRNA RT-qPCR fold change | fold change at 33 µM | 550 tested, under 10 active;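 active means Ring1 gene expression raised more than 2-fold over untreated cells in both replicates at either tested dose; inconclusive means only one replicate above 2-fold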;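 further: Ring1 transcript normalised to actin housekeeping signal by TaqMan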
esBAF Fgf4 qPCR – esBAF inhibition confirmed by Fgf4 repression; shares compounds with esBAF inh; mouse ESC E14, Fgf4 mRNA qPCR fold change; stronger effect = lower value; Fgf4 expression fold change at 33 µM; actives 4% (n = 550); AID 743177;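 active means Fgf4 expression under 0.8 fold of control in both repeat measurements at one or both tested doses; inconclusive means under 0.8 fold in just a single repeat measurement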;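 further: Fgf4 transcript normalised to actin in duplex TaqMan qPCR; cells exposed to compound for 24 h before lysis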
Bmi1 derepress – esBAF inhibition confirmed by Bmi1 de-repression; shares compounds with esBAF inh; mouse ESE14 ES cells, Bmi1 mRNA qPCR fold; stronger effect = higher value; fold change at 33 µM; 550 tested, under 10 active; AID 743180;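 active means Bmi1 expression fold change above 6 at either tested concentration, seen in replicate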
A549 cytotox – kills or reduces viability of A549 cells; 550 tested, under 10 active; cell viability change % (negative = cytotoxic), % at 25 µM, hits read low; shares compounds with esBAF inh; A549 cytotoxicity, plate reader; call rule not given here
HepG2 cytotox SP – HepG2 cell cytotoxicity at single point; shares compounds with esBAF inh; plate reader; stronger effect = lower value; activity change, negative = inhibition, % at 25 µM; actives 4% (n = 550); in the data active means activity change below about -50%
HEK293 cytotox SP – HEK293 cell cytotoxicity at single point | shares compounds with esBAF inh | plate reader | activity change, negative = inhibition, % at 25 µM, hits read low | actives 3% (n = 550) | AID 743190; in the data active means activity change below about -38%, passing the limit was not always enough
SMARCA2 act conf – confirmation of SMARCA2 (BRM) function activators | shares compounds with SMARCA2 act | MG213 cells, MMTV-luciferase with dexamethasone, luminescence, overnight; MG213 cells expressing E1A, Rb sequestered; DMSO wells 0%, reference activator 100% | activation, % at 9.1 µM | actives 30% (n = 3,500) | AID 652260;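 active means activation above its plate's cutoff, the mean activation of tested wells plus 3 SD, cut at about 7.9% in these data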
VP16 Luc act – activates GAL4-VP16 luciferase, flagging SMARCA2 activator hits. actives 41% (n = 3,500). shares compounds with SMARCA2 act. HEK293 GAL4-VP16 pG5luc reporter, luciferase luminescence; scaled: DMSO wells 0%, SAHA wells 100%. activation, % at 9.1 µM;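 active means activation above the solvent-only control well mean plus 3 SD, averaged across control plates, cut at about 5.2% in these data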
Numbers stand for hits; i = inactive; ? = inconclusive; nt = no result given.

SMILES	MITF act	HSF1 inh	SMARCA2 act	esBAF inh	Wnt act	HSF-1 act	SMARCA2 act conf	VP16 Luc act	others
O=c1[nH]c(=S)[nH]c(O)c1N=Nc1ccc(S(=O)(=O)N2CCc3ccccc32)cc1	i	i	14	nt	i	?	11	i
O=C(Cc1ccccn1)N1CCCCN2[C@@H](CO)[C@H](c3ccc(Br)cc3)[C@@H]2C1	nt	nt	nt	i	nt	nt	nt	nt
COc1cc2nc(CN3CC=C(c4ccccc4)CC3)[nH]c(=O)c2cc1OC	i	i	14	i	i	i	i	i
COc1ccc(CN2Cc3cc(-c4ccc(OC)cc4)ccc3-n3nncc3C2)cc1	nt	nt	8.0	i	i	nt	i	i
O=C(O)[C@@H]1[C@@H](CO)[C@@H]2Cn3c(ccc(C4=CCCCC4)c3=O)[C@H]1N2CCc1ccccc1	nt	nt	nt	i	nt	nt	nt	nt
Nc1ccccc1C(=O)OCCc1ccccc1	85	nt	i	i	68	nt	nt	nt
CC=Cc1ccc2n(c1=O)C[C@H]1[C@H](CO)[C@@H](C(=O)OC)[C@@H]2N1S(=O)(=O)c1ccccc1C (mixture of isomers)	nt	nt	nt	i	nt	nt	nt	nt
CCCCCn1c(=O)c(C(=O)Nc2ccccc2Cl)c(O)c2ccccc21	nt	i	i	100	i	i	nt	nt	esBAF Ring1 qPCR=i;esBAF Fgf4 qPCR=i;Bmi1 derepress=i;A549 cytotox=i;HepG2 cytotox SP=i;HEK293 cytotox SP=i
Cc1cccn2c(=O)c3c(nc12)N1CCC(Cc2ccccc2)CC1C1(C3)C(=O)N(C)C(=O)N(C)C1=O (stereo not given)	nt	i	i	i	nt	56	nt	nt
O=c1[nH]c(=S)[nH]c(O)c1N=Nc1ccc(SC(F)F)cc1	i	i	11	i	i	?	12	10.0
OC[C@H]1[C@@H]2c3ccccc3NC[C@@H]2N1Cc1cccnc1	nt	nt	nt	i	nt	nt	nt	nt
COc1cc2c(cc1OC)-c1c3c(cc4c1[C@@H](C2)N(C)CC4)OCO3	i	i	11	i	i	i	15	i
COc1cc2c(cc1OC)-c1c(OC)c(OC)cc3c1C(C2)N(C)CC3 (stereo not given)	i	i	i	i	i	i	nt	nt
CCCCOC(=O)c1ccccc1N	i	nt	i	i	i	nt	nt	nt
Cc1cccn2c(=O)c3c(nc12)N1CCCCC1C1(C3)C(=O)N(C)C(=O)N(C)C1=O (stereo not given)	nt	i	i	nt	i	i	nt	nt
CCCCCCC(=O)N/N=C/c1c(O)n(CCc2ccccc2)c(=O)[nH]c1=O	nt	nt	8.7	i	i	nt	i	i
CCC(=O)N1[C@@H]2c3ccc(C4=CCCC4)c(=O)n3C[C@H]1[C@H](CO)[C@H]2C(=O)OC	nt	nt	nt	i	nt	nt	nt	nt
COc1cc(C)c(CN2CC=C(c3ccc(F)cc3)CC2)cc1C	i	i	i	i	i	i	nt	nt
CN1[C@@H]2Cn3c(cccc3=O)[C@H]1[C@@H](C(=O)NCC1CC1)[C@@H]2CO	nt	nt	nt	i	nt	nt	nt	nt
